From PubChem BioAssay
EBV gp42 inh = blocks Epstein-Barr virus glycoprotein 42 binding; Q1HVG2; Fluorescence polarization binding assay, mP read-out; 220,000 compounds, 0.42% hits; inhibition, % (tested at 21.74 µM); in the data active means inhibition above about 50%
MEX-5 binding = C. elegans MEX-5 TCR-2 RNA binding activity. activity score (negative = inhibition of binding), % at 10 µM. MEX-5/FITC-TCR2 RNA binding, fluorescence polarization; active compounds read low. AID 1832. 300,000 compounds, 0.38% hits;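 active means inhibition past about -25% in most replicates, and total fluorescence under double the plate's negative control median, limit read from the data; inconclusive means replicates evenly split on the limit, or fluorescence at least double controls; inactive means too little inhibition in most replicates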;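 further: 0% = DMSO and -100% = 5 µM competing unlabeled TCR2 RNA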
eIF4H inh = inhibitors of RNA binding by human eIF4H; Q15056; eIF4H fluorescence polarization binding assay; inhibition, % at 35 µM; 290,000 compounds, 0.94% hits;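 further: calls also rest on retests at 20 µM and on dose response follow-up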
PABP FP inh = PABP-poly(A) binding inhibition; P11940; PABP-poly(A) RNA binding, fluorescence polarization; calls only at 35 µM; 290,000 compounds, 1% hits; AID 2014;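 further: calls also rest on retests at 20 µM and on dose response follow-up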
Target sequence (P11940 whole entry, looked up): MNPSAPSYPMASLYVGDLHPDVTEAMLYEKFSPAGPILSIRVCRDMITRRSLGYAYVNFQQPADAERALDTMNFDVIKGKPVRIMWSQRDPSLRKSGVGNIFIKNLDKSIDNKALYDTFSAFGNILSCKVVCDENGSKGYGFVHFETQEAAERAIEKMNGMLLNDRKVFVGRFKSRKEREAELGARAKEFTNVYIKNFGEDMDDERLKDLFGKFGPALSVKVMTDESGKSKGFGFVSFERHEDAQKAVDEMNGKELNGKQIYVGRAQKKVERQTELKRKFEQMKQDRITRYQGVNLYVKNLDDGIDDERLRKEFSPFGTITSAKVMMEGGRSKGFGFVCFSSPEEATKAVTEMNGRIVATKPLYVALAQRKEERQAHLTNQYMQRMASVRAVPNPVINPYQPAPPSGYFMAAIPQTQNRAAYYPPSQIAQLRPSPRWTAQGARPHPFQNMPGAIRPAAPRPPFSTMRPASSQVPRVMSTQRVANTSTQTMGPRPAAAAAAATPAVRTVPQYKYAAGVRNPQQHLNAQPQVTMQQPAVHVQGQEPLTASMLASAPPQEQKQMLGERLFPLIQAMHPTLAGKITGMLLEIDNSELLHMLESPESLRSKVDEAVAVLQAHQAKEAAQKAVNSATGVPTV
MLLE-PAM2 inh = blocks PAM2 peptide binding to the PABP1 MLLE domain; GST-MLLE / FITC-PAM2 fluorescence polarization; 360,000 compounds, 0.36% hits; inhibition, % at 20 µM; P11940; AID 588489; in the data active means inhibition above about 35%, passing the limit was not always enough;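 further: plate controls were DMSO wells with GST-MLLE for no effect and wells lacking GST-MLLE protein for full effect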
Starred values were filed as active, the others as inactive; i = inactive; ? = inconclusive; nt = no result shown; + = active, no number. Most compounds without a hit are left out; they make up all but 1.8% or so of the library. Unless noted, how the calls were made is not given here.

SMILES	EBV gp42 inh	MEX-5 binding	eIF4H inh	PABP FP inh	MLLE-PAM2 inh
COc1ccc(C#Cc2cnc3c(c2)C(=O)N([C@@H](C)CO)C[C@@H](C)[C@@H](CN(C)CC2CCOCC2)O3)cc1	nt	nt	nt	nt	-19
Oc1ccc(/C=N/Nc2ccc(Cl)nn2)c(O)c1O	nt	-48*	80*	+	40
COc1ccccc1CN1CC(C(=O)NCCCCc2ccccn2)CCC1=O (stereo not drawn)	nt	nt	nt	nt	4
O=C(CSc1ccc(-c2ccco2)nn1)NCc1ccc(Cl)cc1	1	0	1	i	22
COc1ccccc1NC(=O)C(=O)N/N=C/c1ccc([N+](=O)[O-])s1	79*	0	57	i	2
CCN1C(=O)CC(Sc2ccccc2C(=O)O)C1=O (stereo not drawn)	-3	-1	-5	i	20
Cc1ccc(NC(=O)CN(C)C(=O)C2CSC3(C)CCC(=O)N23)cc1 (stereo not drawn)	nt	nt	nt	nt	3
O=[N+]([O-])c1ccc(S(=O)(=O)Nc2ccc3c(c2)OCCO3)cc1	nt	-1	-2	i	41*
CC(=O)Nc1ccc(SC[C@H](Cc2ccccc2)N2CC[C@@H](C(C)(C)C)CCC2=O)cc1	nt	nt	nt	nt	42*
C=CCN1C(=O)/C(=C\C=C2\N(C)c3ccccc3C2(C)C)SC1=S	90*	-1	?	i	i
O=C(CSc1ccccc1C(=O)O)NC1CCCCCC1	-7	1	3	i	79*
COCCN(Cc1ccccc1)C(=O)c1cccc(S(=O)(=O)N2CCN(Cc3ccccc3)CC2)c1	nt	nt	nt	nt	-8
CC(C)C1NC2(C(=O)c3ccccc3C2=O)C2C(=O)N(c3ccc(F)cc3)C(=O)C12 (stereo not drawn)	-8	1	51*	+	39
O=C(c1ccccc1)c1ccc(O)cc1O	67*	?	?	i	173
O=S1(=O)CCC(NC(=S)SCCOc2ccccc2)C1 (stereo not drawn)	-3	2	0	i	40*
[O-][n+]1c2ccccc2[n+]([O-])c2cc(O)ccc21	nt	-6	106*	+	8
CC1=CC(C#N)(C#N)C(C#N)(C#N)C(c2ccccc2)N1 (stereo not drawn)	114*	-53*	102*	+	nt
CC1(C)Oc2ccc3ccc(=O)oc3c2C(N2CCCCC2)C1O (stereo not drawn)	-9	1	42*	i	-17
Cc1nn(-c2ccccc2)c2c1C(c1ccccc1)C(C#N)=C(N)O2 (stereo not drawn)	131*	1	-7	i	1
CC1=C(C(=O)N2CCCCCC2)CC(CC(=O)NC2CCCC2)C(=O)N1Cc1ccccc1 (stereo not drawn)	nt	nt	nt	nt	12
COc1cc(/C=C2\SC(=O)N(CC(=O)Nc3ccc(C)cc3)C2=O)cc(Cl)c1OCC(=O)O	nt	-1	89*	i	-5
C=CC[n+]1c(-c2ccc(OC)cc2)csc1NNC(=O)Nc1ccccc1	-11	-1	70*	+	-51
O=c1[nH]nc(Sc2ccccc2)c(=S)[nH]1	nt	nt	nt	nt	45*
CC(=O)Nc1ccc(S(=O)(=O)N(CC(=O)NCC2CCCO2)Cc2ccccc2Cl)cc1 (stereo not drawn)	nt	nt	nt	nt	4
CCc1nc2ccc(C(=O)Nc3cc(-c4ccccc4)ccc3OC)cn2c1N(CCN(C)C)CC1CC1	nt	nt	nt	nt	0
SMILES	EBV gp42 inh	MEX-5 binding	eIF4H inh	PABP FP inh	MLLE-PAM2 inh
CC(=O)Nc1nc(C)c(-c2csc(Nc3cccc([N+](=O)[O-])c3)n2)s1	63*	2	7	i	16
COc1ccc(C(N)c2csc(Nc3ccc(C(=O)NCCCO)cn3)n2)cc1 (stereo not drawn)	nt	nt	nt	nt	0
Cc1ccc(S(=O)(=O)N2CN(Cc3ccco3)c3nc4ccccc4nc32)cc1	-11	2	?	+	-5
O=S(=O)(Cc1ccc(Cl)cc1)Oc1ccc(Cl)cc1	nt	nt	nt	nt	-15
Brc1ccc(-c2cn3nc4c(nc3n2)CCCC4)cc1	-22	-11	2	i	56
c1ccc(-c2nnc3oc(-c4cccs4)nn23)cc1	nt	nt	nt	nt	-13
COc1ccccc1N1C(=O)C2C(C(=O)c3ccccc3)=NN(c3ccccc3)C2C1=O (stereo not drawn)	72*	-16	?	?	-42
C/C(N)=C(/C#N)C(=O)CSc1nc2ccccc2[nH]1	-6	-1	45	i	-36
Cc1cc2ccccc2n1CCNC(=O)C1CC1	nt	-1	112	+	20
O=C1CCC/C1=c1\s/c(=C\c2cccnc2)c(=O)n1-c1ccccc1	-22	-26*	0	i	-8
CCCn1c(C)cc(C)c(C#N)c1=O	-18	0	10	i	-61
CNc1ncnc2c1ncn2[C@H]1CN(Cc2ccc3c(c2)OCO3)C[C@@H](CO)O1	nt	nt	nt	nt	11
COc1c(C)cc(C(O)c2ncc(-c3ccc(C(F)(F)F)cc3)[nH]2)cc1C (stereo not drawn)	nt	nt	nt	nt	13
Cc1ccc(S(=O)(=O)CCC(=O)Nc2cccc(C)c2)cc1	-19	1	-5	i	-14
CC(C)CN(C(=O)C1=COCCO1)c1c(N)n(Cc2ccccc2)c(=O)[nH]c1=O	nt	nt	nt	nt	-29
Cc1cccc(-c2cnc(C(O)c3ccc(-c4ccccc4)cc3)[nH]2)c1 (stereo not drawn)	nt	nt	nt	nt	8
CCN(CC)c1ccc(/C=C(/C#N)c2nc3ccccc3[nH]2)c(OC(C)C)c1	48	-33*	?	?	144
Nc1ccccc1Sc1nc2ccccc2[nH]1	-20	-1	9	i	39*
CCCNC(=O)C1(C)CCN(C(=O)c2cccnc2Oc2ccccc2)C1 (stereo not drawn)	nt	nt	nt	nt	7
CC(=O)N1CCc2cc(N=NC3=C(O)CCCC3=O)ccc21	-72	7	54*	+	-66
CC(=O)Oc1ccc(Cn2c(C)c(C(=O)NC3CC3)sc2=O)cc1	nt	nt	nt	nt	6
Cc1ccc(-c2cc(-c3ccccc3)c(C#N)c(N)n2)o1	13	-1	?	+	5
CCC(=O)Nc1nc(C)c(-c2csc(Nc3ccc(C(=O)O)cc3)n2)s1	nt	2	7	i	29
COC(=O)CCC(=O)OC1(C)C(=O)C=C2C=C(C3CC3)OC=C2C1=O (stereo not drawn)	nt	-42*	nt	nt	nt
CC1(C)ON=C(c2cccc(F)c2)NC1=O	nt	nt	nt	nt	-13
O=C(Nc1nncs1)c1cc2c(s1)CCC2	-13	1	8	i	-2
CC[C@@H]1CC2=C(C(=O)OC(C)(C)O2)[C@H](c2ccc(Cl)cc2)O1	nt	nt	nt	nt	-7
Cc1ccc(CSc2ccc(-c3ccco3)nn2)cc1	-25	-1	66	i	12
Cc1ccc(/C=c2\sc3nc(-c4cccs4)nn3c2=O)o1	-13	nt	79*	+	-12
